Source: PubChem BioAssay (EPA / NIEHS)
Inconclusive results are not listed. The source made the active and inactive calls. The calls were made as follows, unless noted: active = hit-call score of the fitted dose curve at least 0.9, where 1 is the maximum; inactive = score below 0.9.

Tests used:
[1] = ATG_NRF2_ARE_CIS: Attagene CIS-FACTORIAL HepG2 Assay for human Nuclear Factor Erythroid 2 Related Factor 2 (NFR2) response to Antioxidant Response Elements (ARE) (AID 2282992); details: HepG2 Attagene ARE/NRF2 reporter, transcription factor activity; actives raise or lower the signal;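 as to AC50: reporter mRNA level measured by RT-PCR and capillary electrophoresis fluorescence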
Outline: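 Multiplexed reporter mRNA profiling in HepG2 after a 24 h chemical exposure. Curves fitted in both directions relative to DMSO negative control.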

[2] = ATG_Oct_MLP_CIS: Attagene CIS-FACTORIAL HepG2 Assay for human Octamer-Binding Transcription Factor (Oct) (AID 2282993); details: HepG2 Attagene cis-factorial Oct reporter, mRNA; actives raise or lower the signal
Outline: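 After 24 h compound exposure, transfected HepG2 cells were lysed for total RNA; reporter-specific cDNA was PCR-amplified, fluorescently labelled and sized by capillary electrophoresis. Bidirectional curve fitting used DMSO as baseline.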

[3] = molecular target: Cellular tumor antigen p53 (Homo sapiens) (UniProt P04637); assay: ATG_p53_CIS: Attagene CIS-FACTORIAL HepG2 Assay for human p53 Transcription Factor (AID 2282994); details: HepG2 p53 cis-element reporter, Attagene mRNA; actives raise or lower the signal
Outline: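 Multiplexed reporter mRNA assay in human HepG2 liver cells; cis-regulated units report endogenous factor activity. Values come from bidirectional curve fitting against DMSO negative control after 24 h treatment.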

[4] = BSK_3C_TissueFactor: BioMAP Diversity Plus: 3C Assay for Tissue Factor Biomarker Activity (AID 2282997); details: BioMAP 3C HUVEC, tissue factor biomarker readout; actives raise or lower the signal
Outline: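 Primary human umbilical vein endothelial cells in the 3C system were exposed to test chemical for 24 h, then Tissue Factor measured by ELISA. Activity was fitted bidirectionally against DMSO as negative control and baseline.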

[5] = BSK_3C_uPAR: BioMAP Diversity Plus: 3C Assay for Urokinase-type plasminogen activator receptor (uPAR) Biomarker Activity (AID 2282998); details: BioMAP 3C HUVEC, uPAR biomarker ELISA; actives raise or lower the signal
Outline: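 Values derive from bidirectional curve fitting relative to DMSO, which served as baseline of activity. uPAR was measured by ELISA in human umbilical vein endothelial primary cultures 24 h after compound addition.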

[6] = BSK_4H_Eotaxin3: BioMAP Diversity Plus: 4H Assay for Eotaxin 3 Biomarker Activity (AID 2283000); details: primary human endothelial cells (HUVEC); actives raise or lower the signal
Outline: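 HUVEC, 24 h post-dose, ELISA for Eotaxin-3/CCL26. Gain or loss of signal fitted bidirectionally vs DMSO baseline.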

[7] = molecular target: human Peroxisome Proliferator-activated Receptor alpha (PPARa), PPARA (gene 5465) (UniProt Q07869); assay: ATG_PPARa_TRANS: Attagene TRANS-FACTORIAL HepG2 Assay for human Peroxisome Proliferator-activated Receptor alpha (PPARa) (AID 2283001; active = hit-call score of the fitted dose curve at least 0.9, where 1 is the maximum)
Outline: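 HepG2 cells transiently transfected with multiplexed GAL4-UAS reporters driven by exogenous chimeric NR-Gal4 proteins; reporter mRNA measured after 24 h dosing. Read-out by RT-PCR, 6-FAM labelling, HpaI digestion and capillary electrophoresis; gain of signal versus DMSO.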

[8] = read-out: Intercellular Adhesion Molecule 1 (ICAM1), ICAM1 (gene 3383); assay: BSK_3C_ICAM1: BioMAP Diversity Plus: 3C Assay for Intercellular Adhesion Molecule 1 (ICAM1) Biomarker Activity (AID 2283003); details: primary human endothelial cells (HUVEC); actives raise or lower the signal
Outline: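 HUVEC primary cells stimulated under 3C conditions; ICAM1 measured by ELISA 24 h after compound dosing. Curves fitted bidirectionally against the DMSO baseline. Overt cytotoxicity checked by SRB staining of parallel cultures.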

[9] = molecular target: human Retinoic Acid Receptor beta (RARb), RARB (gene 5915) (UniProt P10826); assay: ATG_RARb_TRANS: Attagene TRANS-FACTORIAL HepG2 Assay for human Retinoic Acid Receptor beta (AID 2283004; active = hit-call score of the fitted dose curve at least 0.9, where 1 is the maximum)
Outline: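 HepG2 cells transiently transfected with multiplexed GAL4-UAS reporter units expressing chimeric NR–Gal4 fusions; 24 h compound exposure. Reporter mRNA quantified by RT-PCR, 6-FAM labelling, HpaI digestion and capillary electrophoresis; gain-of-signal fitted against DMSO baseline.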

[10] = molecular target: Retinoic acid receptor alpha (Homo sapiens) (UniProt P10276); assay: ATG_RARa_TRANS: Attagene TRANS-FACTORIAL HepG2 Assay for human Retinoic Acid Receptor alpha (RARa) (AID 2283005; active = hit-call score of the fitted dose curve at least 0.9, where 1 is the maximum)
Outline: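 HepG2 transiently transfected with multiplex GAL4-UAS reporter units including a human RARa–GAL4 chimera; 24 h compound exposure. Reporter mRNA quantified by RT-PCR, 6-FAM labeling and capillary electrophoresis; gain of signal versus DMSO.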

[11] = BSK_3C_Proliferation: Cell Proliferation Assessment in the BioMAP Diversity Plus: 3C Assay (AID 2283006); details: primary human endothelial cells (HUVEC);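 as to AC50: potency may reflect either rise or fall in cell number versus DMSO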
Outline: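 Subconfluent HUVEC (3C system) cultured with chemical; relative cell number read at 48 h by sulforhodamine B total-protein staining (0.1% SRB after 10% TCA fixation, 560 nm). Bidirectional fit relative to DMSO.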

[12] = molecular target: Peroxisome proliferator-activated receptor gamma (Homo sapiens) (UniProt P37231); assay: ATG_PPARg_TRANS: Attagene TRANS-FACTORIAL HepG2 Assay for human Peroxisome Proliferator-activated Receptor-gamma (PPARg) (AID 2283007; active = hit-call score of the fitted dose curve at least 0.9, where 1 is the maximum)
Outline: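 Transient transfection of HepG2 with GAL4-UAS-driven reporter units; chemical dosing 24 h; total RNA → oligo(dT) RT → PCR with reporter primers → 6-FAM primer extension → HpaI digest 2 h 37 C → capillary electrophoresis. Positive direction vs DMSO.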

[13] = molecular target: Nuclear receptor subfamily 1 group I member 2 (Homo sapiens) (UniProt O75469); assay: ATG_PXR_TRANS: Attagene TRANS-FACTORIAL HepG2 Assay for human Pregnane X Receptor (PXR) (AID 2283008; active = hit-call score of the fitted dose curve at least 0.9, where 1 is the maximum)
Outline: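 Measures mRNA induction of a GAL4-UAS-driven reporter in human HepG2 cells transiently expressing PXR fused to Gal4, following 24 h treatment. DMSO served as negative control and baseline.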

[14] = molecular target: human Retinoic Acid Receptor gamma (RARg), RARG (gene 5916) (UniProt P13631); assay: ATG_RARg_TRANS: Attagene TRANS-FACTORIAL HepG2 Assay for human Retinoic Acid Receptor gamma (RARg) (AID 2283009; active = hit-call score of the fitted dose curve at least 0.9, where 1 is the maximum;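 as to AC50: AC50 is for reporter induction above DMSO meaning RARg activation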)
Outline: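 HepG2 transiently transfected with GAL4-UAS reporter units and chimeric NR-Gal4 constructs; 24 h compound exposure. Reporter mRNA quantified by RT-PCR, FAM labeling, HpaI digestion and capillary electrophoresis; gain-of-signal versus DMSO.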

[15] = molecular target: human RAR-related Orphan Receptor beta (RORb), RORB (gene 6096) (UniProt Q92753); assay: ATG_RORb_TRANS: Attagene TRANS-FACTORIAL HepG2 Assay for human RAR-related Orphan Receptor beta (RORb) (AID 2283010; active = hit-call score of the fitted dose curve at least 0.9, where 1 is the maximum)
Outline: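 HepG2 cells transiently transfected with GAL4-UAS reporter units expressing chimeric NR-Gal4 protein; reporter mRNA measured 24 h after dosing by RT-PCR, 6-FAM labelling and capillary electrophoresis. Gain-of-signal fitted relative to DMSO baseline.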

[16] = molecular target: Retinoic acid receptor RXR-alpha (Homo sapiens) (UniProt P19793); assay: ATG_RXRa_TRANS: Attagene TRANS-FACTORIAL HepG2 Assay for human Retinoid X Receptor alpha (RXRa) (AID 2283012; active = hit-call score of the fitted dose curve at least 0.9, where 1 is the maximum)
Outline: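 HepG2 cells transiently transfected with GAL4-UAS reporter units and chimeric RXRa-Gal4 protein, treated 24 h. Reporter mRNA measured by RT-PCR, fluorescent labelling, HpaI digestion and capillary electrophoresis. Induction fitted against DMSO.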

[17] = molecular target: human Peroxisome Proliferator-activated Receptor delta (PPARd), PPARD (gene 5467) (UniProt Q03181); assay: ATG_PPARd_TRANS: Attagene TRANS-FACTORIAL HepG2 Assay for human Peroxisome Proliferator-activated Receptor delta (PPARd) (AID 2283002; active = hit-call score of the fitted dose curve at least 0.9, where 1 is the maximum)
Outline: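 HepG2 cells transiently transfected with GAL4-UAS multiplexed reporter units driven by exogenous chimeric NR-GAL4 proteins; 24 h compound exposure. Reporter mRNA measured by RT-PCR, 6-FAM primer extension, HpaI digestion and capillary electrophoresis; gain of signal fitted relative to DMSO.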

[18] = molecular target: human Retinoid X Receptor beta (RXRb), RXRB (gene 6257) (UniProt P28702); assay: ATG_RXRb_TRANS: Attagene TRANS-FACTORIAL HepG2 Assay for human Retinoid X Receptor beta (RXRb) (AID 2283013; active = hit-call score of the fitted dose curve at least 0.9, where 1 is the maximum)
Outline: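 HepG2 cells were transiently transfected with multiplexed GAL4-UAS reporters and a chimeric RXRb-Gal4 construct, then exposed for 24 h. Reporter mRNA was quantified by RT-PCR, FAM labeling, HpaI digestion and capillary electrophoresis; gain of signal was scored against DMSO.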

[19] = molecular target: human RAR-related Orphan Receptor gamma (RORg), RORC (gene 6097) (UniProt P51449); assay: ATG_RORg_TRANS: Attagene TRANS-FACTORIAL HepG2 Assay for human RAR-related Orphan Receptor gamma (RORg) (AID 2283011; active = hit-call score of the fitted dose curve at least 0.9, where 1 is the maximum)
Outline: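 Readout: reporter transcript induction (RT-PCR, fluorescent primer extension, capillary electrophoresis) after 24 h compound exposure of transiently transfected HepG2 cells carrying a RORg-Gal4 chimera and GAL4-UAS reporters; DMSO served as baseline, with increasing signal fitted.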

[20] = BSK_3C_VCAM1: BioMAP Diversity Plus: 3C Assay for Vascular cell adhesion molecule 1 (VCAM1) Biomarker Activity (AID 2282999); details: BioMAP 3C HUVEC, VCAM1 ELISA, cytokine-stimulated; actives raise or lower the signal
Outline: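 Human umbilical vein endothelial cells (3C system), biomarker read by ELISA 24 h after dosing; bidirectional fit against DMSO baseline. Cytotoxicity tracked by SRB total-protein staining in parallel cultures at biomarker time.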

Measured: AC50

Chain of Retinoic acid receptor RXR-alpha (Homo sapiens) (P19793 whole entry, looked up, the tested form may be a part): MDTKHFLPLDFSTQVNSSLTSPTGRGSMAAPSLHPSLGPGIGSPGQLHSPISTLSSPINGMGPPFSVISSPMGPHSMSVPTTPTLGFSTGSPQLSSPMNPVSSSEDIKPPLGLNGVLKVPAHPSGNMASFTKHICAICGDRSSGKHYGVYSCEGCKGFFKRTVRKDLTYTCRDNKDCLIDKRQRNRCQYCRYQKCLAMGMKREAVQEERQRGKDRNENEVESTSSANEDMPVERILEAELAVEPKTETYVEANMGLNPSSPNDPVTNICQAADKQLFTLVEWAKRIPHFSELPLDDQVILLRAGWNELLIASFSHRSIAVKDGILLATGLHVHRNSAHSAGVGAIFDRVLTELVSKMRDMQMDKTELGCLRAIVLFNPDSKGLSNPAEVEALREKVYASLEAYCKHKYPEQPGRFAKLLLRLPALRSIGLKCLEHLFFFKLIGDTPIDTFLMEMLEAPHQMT
Chain of human Peroxisome Proliferator-activated Receptor alpha (PPARa), PPARA (gene 5465) (Q07869 whole entry, looked up, the tested form may be a part): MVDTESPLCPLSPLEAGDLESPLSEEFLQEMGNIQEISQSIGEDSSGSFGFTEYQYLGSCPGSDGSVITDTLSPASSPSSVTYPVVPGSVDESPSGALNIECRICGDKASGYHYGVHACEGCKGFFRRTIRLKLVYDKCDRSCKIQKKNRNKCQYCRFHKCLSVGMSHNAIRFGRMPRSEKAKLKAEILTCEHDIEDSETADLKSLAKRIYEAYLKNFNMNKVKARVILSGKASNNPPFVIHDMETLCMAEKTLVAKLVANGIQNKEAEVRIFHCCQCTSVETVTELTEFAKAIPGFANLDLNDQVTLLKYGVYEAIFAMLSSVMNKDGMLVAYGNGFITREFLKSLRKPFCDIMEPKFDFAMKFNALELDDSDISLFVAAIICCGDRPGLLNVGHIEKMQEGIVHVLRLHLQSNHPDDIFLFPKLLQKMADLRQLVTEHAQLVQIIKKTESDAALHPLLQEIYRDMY
Chain of human RAR-related Orphan Receptor beta (RORb), RORB (gene 6096) (Q92753 whole entry, looked up, the tested form may be a part): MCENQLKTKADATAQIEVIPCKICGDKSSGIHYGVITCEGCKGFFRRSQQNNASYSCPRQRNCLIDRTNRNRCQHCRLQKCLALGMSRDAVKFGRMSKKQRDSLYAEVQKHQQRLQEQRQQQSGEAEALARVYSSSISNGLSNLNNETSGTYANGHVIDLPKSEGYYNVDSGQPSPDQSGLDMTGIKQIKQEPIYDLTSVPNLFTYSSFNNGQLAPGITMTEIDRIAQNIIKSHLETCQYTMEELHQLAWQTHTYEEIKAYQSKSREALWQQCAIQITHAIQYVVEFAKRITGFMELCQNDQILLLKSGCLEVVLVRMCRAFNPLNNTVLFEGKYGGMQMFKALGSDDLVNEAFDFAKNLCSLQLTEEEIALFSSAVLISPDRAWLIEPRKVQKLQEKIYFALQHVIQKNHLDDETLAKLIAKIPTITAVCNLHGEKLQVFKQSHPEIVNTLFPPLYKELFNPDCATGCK
Chain of human Retinoic Acid Receptor beta (RARb), RARB (gene 5915) (P10826 whole entry, looked up, the tested form may be a part): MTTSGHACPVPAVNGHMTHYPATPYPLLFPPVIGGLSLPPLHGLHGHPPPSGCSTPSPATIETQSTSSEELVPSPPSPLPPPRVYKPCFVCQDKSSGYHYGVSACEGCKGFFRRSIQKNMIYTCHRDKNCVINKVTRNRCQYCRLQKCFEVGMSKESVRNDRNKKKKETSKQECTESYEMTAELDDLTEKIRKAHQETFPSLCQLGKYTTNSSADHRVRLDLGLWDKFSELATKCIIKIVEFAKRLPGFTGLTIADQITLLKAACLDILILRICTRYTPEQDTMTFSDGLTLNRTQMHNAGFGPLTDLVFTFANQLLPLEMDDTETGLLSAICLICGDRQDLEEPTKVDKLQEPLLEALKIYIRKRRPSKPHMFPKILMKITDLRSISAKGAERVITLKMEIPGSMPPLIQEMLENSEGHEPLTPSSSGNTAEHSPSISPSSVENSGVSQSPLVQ
Chain of human RAR-related Orphan Receptor gamma (RORg), RORC (gene 6097) (P51449 whole entry, looked up, the tested form may be a part): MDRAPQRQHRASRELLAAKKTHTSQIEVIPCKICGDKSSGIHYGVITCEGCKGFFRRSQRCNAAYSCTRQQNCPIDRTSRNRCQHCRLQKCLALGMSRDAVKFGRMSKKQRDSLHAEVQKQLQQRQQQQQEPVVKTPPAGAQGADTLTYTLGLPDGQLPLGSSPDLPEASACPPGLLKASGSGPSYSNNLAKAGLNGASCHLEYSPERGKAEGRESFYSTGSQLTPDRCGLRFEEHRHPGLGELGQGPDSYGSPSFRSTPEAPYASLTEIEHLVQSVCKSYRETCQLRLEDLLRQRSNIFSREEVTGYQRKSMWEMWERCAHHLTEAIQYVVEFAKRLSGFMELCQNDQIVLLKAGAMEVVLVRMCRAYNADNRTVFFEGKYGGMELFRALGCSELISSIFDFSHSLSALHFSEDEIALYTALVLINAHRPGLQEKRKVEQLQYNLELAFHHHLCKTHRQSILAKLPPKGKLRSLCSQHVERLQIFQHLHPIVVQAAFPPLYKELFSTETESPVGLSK
Chain of human Retinoid X Receptor beta (RXRb), RXRB (gene 6257) (P28702 whole entry, looked up, the tested form may be a part): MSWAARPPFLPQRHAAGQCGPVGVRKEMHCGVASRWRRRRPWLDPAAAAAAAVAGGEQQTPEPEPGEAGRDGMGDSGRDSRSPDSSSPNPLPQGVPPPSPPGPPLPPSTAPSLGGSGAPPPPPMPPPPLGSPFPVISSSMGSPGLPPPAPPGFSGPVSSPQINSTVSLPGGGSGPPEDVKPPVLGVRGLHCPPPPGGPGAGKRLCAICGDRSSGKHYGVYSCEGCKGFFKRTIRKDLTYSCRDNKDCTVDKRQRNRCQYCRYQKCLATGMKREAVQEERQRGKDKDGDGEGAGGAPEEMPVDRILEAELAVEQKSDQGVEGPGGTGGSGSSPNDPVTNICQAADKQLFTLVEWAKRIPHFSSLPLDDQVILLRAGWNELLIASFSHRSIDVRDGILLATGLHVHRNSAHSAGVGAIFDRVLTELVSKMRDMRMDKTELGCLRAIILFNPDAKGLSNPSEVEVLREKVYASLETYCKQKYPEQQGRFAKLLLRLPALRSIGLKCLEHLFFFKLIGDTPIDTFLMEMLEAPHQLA
Chain of human Retinoic Acid Receptor gamma (RARg), RARG (gene 5916) (P13631 whole entry, looked up, the tested form may be a part): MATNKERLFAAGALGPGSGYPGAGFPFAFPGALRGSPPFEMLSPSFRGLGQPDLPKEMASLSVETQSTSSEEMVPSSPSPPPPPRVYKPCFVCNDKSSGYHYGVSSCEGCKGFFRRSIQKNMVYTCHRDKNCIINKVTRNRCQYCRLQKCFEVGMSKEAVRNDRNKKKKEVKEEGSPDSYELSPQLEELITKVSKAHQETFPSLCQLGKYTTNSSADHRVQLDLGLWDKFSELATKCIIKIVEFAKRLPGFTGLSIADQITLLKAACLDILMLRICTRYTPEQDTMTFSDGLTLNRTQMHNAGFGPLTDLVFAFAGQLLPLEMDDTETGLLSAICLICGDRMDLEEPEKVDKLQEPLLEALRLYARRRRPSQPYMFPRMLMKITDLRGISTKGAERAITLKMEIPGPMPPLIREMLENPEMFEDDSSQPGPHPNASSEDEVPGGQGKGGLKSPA
Chain of Peroxisome proliferator-activated receptor gamma (Homo sapiens) (P37231 whole entry, looked up, the tested form may be a part): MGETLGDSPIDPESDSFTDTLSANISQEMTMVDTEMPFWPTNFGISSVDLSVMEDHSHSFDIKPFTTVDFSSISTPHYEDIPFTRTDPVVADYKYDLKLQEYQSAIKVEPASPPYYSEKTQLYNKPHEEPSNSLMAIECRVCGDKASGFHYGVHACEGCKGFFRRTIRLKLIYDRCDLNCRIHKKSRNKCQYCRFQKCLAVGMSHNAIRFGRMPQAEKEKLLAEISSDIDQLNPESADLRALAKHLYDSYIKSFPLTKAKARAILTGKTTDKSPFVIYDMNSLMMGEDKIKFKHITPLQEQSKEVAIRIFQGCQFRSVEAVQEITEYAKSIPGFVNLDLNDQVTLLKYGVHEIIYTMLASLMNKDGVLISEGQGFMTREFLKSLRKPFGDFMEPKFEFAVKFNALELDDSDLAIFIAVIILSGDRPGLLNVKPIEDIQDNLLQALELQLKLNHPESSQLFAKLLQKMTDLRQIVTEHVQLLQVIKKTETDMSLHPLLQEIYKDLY
Chain of Cellular tumor antigen p53 (Homo sapiens) (P04637 whole entry, looked up): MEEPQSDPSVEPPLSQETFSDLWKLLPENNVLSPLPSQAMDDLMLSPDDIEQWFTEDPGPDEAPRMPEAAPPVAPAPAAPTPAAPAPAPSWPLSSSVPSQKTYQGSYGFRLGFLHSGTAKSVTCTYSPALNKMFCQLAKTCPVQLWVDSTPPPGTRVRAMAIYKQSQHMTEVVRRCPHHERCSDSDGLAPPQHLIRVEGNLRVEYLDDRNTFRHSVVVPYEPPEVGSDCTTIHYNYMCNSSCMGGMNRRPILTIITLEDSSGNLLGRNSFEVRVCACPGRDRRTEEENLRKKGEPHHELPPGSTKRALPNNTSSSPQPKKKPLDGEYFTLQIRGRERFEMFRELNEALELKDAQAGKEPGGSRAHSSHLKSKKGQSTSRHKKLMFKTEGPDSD
Chain of human Peroxisome Proliferator-activated Receptor delta (PPARd), PPARD (gene 5467) (Q03181 whole entry, looked up, the tested form may be a part): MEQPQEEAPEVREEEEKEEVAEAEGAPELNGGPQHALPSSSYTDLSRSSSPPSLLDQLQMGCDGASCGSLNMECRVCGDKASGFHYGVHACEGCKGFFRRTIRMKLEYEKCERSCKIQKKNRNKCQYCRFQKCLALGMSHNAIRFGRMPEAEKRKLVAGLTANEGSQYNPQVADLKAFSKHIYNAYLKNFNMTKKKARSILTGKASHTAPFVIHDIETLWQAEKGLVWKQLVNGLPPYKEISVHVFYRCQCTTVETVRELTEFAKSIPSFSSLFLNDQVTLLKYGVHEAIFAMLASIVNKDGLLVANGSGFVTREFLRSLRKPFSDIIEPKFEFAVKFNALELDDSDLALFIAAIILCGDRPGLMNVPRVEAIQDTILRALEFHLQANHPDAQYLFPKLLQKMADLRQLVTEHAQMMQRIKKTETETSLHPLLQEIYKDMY

Cc1ccc2nc3sc(=O)sc3nc2c1
inactive: [3] | [4] | [7] | [9] | [10] | [15] | [16]
active: [1] 4.06 µM | [2] 6.95 µM | [5] 3.43 µM | [6] 5.95 µM | [8] 7.74 µM | [11] 7.3 µM | [12] 2 µM | [13] 6.31 µM | [14] 17.7 µM

Oc1ccc(Cc2ccc(O)cc2)cc1
active: [1] 100 µM | [12] 15.8 µM
inactive: [2] | [3] | [4] | [7] | [17] | [8] | [11] | [13] | [16] | [18]

OCCCCO
inactive: [1] | [2] | [3] | [4] | [5] | [7] | [8] | [11] | [14] | [15] | [19]

c1ccc(-c2cccc(-c3ccccc3)c2)cc1
inactive: [2] | [3] | [7] | [8] | [15] | [16]
active: [1] 40.9 µM | [4] 4.68 µM | [20] 20 µM | [6] 20 µM | [11] 13.2 µM | [13] 11.5 µM | [18] 7.98 µM

NC(=O)CCl
active: [1] 78.2 µM
not listed: [12] | [20]
inactive: all other assays above

Oc1cccc(-c2ccccc2)c1
active: [1] 100 µM | [6] 20 µM | [11] 27.2 µM | [12] 34.6 µM | [13] 26.1 µM | [18] 36.6 µM
not listed: [5] | [10] | [14] | [15] | [20]
inactive: all other assays above

Nc1ccc(Br)cc1
inactive: [1] | [2] | [3] | [7] | [17] | [13] | [15] | [19] | [16] | [18]

CN(C)[C@@H]1C(=O)C(C(N)=O)=C(O)[C@@]2(O)C(=O)C3=C(O)c4c(O)ccc(Cl)c4[C@@](C)(O)[C@H]3C[C@@H]12
active: [1] 20.3 µM
inactive: [2] | [3] | [7] | [17] | [14] | [19] | [16]

CCOc1cc(C=O)ccc1O
inactive: [1] | [2] | [3] | [7] | [17] | [13] | [15] | [19] | [16] | [18]
